HTT aggregate: qHTS Multiplex Assay to Identify Dual Action Probes in a Cell Model of Huntington: Aggregate Formation (GFP); PC12 HttQ103-GFP aggregates, Acumen cytometry, 40 h; Potency, µM (doses to about 46.1 µM), inactives show at the highest dose activity change, negative = inhibition, most hits filed as inhibitors; actives 1.1% (n = 220,000); active = well fitted curve in the direction sought with a large enough effect; inconclusive = small, poorly fitted or top-dose-only effect, or another doubt; inactive = no such curve, though single readings can be large; an effect the other way counts as inactive or inconclusive; note: % is set by controls: 0 for no effect and ±100 for the full control effect; nearly all actives have a fitted effect of over 60% in size
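Ecdysone-promoter PC12 model expressing HTT exon 1 Q103 fused to GFP, induced by tebufenozide at 100 nM final. Compounds titrated; aggregates sized 1–25 µm scored on a 488 nm laser cytometer.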
HTT cytoprotect: qHTS Multiplex Assay to Identify Dual Action Probes in a Cell Model of Huntington: Cytoprotection (ATP) | PC12 HTT-Q103 induced, cytoprotection, ATP luminescence, 40 h | Potency, µM (doses to about 56.4 µM), without a hit: cytoprotection (ATP increase), usual class: activators | actives 0.14% (n = 230,000) | AID 1471, 2008; active = well fitted curve in the direction sought with a large enough effect; inconclusive = small, poorly fitted or top-dose-only effect, or another doubt; inactive = no such curve, though single readings can be large; an effect the other way counts as inactive or inconclusive; note: % of control where 0% means no effect; nearly all actives have a fitted effect of over 45% in size
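Stable PC12 Q103-GFP cells in serum-supplemented, phenol red-free DMEM; induction by tebufenozide at 100 nM final; compound dose series; cell viability quantified luminescently from ATP.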
Lamin A splicing: qHTS Assay for Modulators of Lamin A Splicing. HeLa LMNA splicing GFP/RFP minigene ratio, 48 h. Potency, µM (series often up to 46.1 µM), inactives show at the top dose ratio change, negative = inhibition, usual class: inhibitors. actives 0.01% (n = 200,000). AID 1487, 2009; active = well fitted inhibition curve with a large enough effect in the signal ratio, with a control signal flat, not every such curve was filed as active; inconclusive = small, poorly fitted or top-dose-only effect, or effect the other way, or a change in a side signal; the % refers to the signal ratio; note: % is set by controls: 0 for no effect and ±100 for the full control effect
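S3 HeLa stable clones carrying a lamin A-EGFP splicing minigene plus DsRed2 were seeded at 600 cells/well in Opti-MEM with 2% FBS, pin-dosed and incubated 48 h at 37°C. Acumen cytometry (488 nm) gave the GFP/RFP total-intensity ratio.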
KDM4E inh: qHTS Assay for Inhibitors of Human Jumonji Domain Containing 2E (JMJD2E); Lysine-specific demethylase 4E (Homo sapiens), B2RXH2; actives 1.6% (n = 230,000); Potency, µM (top dose mostly 57.1 µM), for inactives: at the highest dose activity change, negative = inhibition, usual class: inhibitors; JMJD2E catalytic domain, FDH-coupled NADH fluorescence (FDH is formaldehyde dehydrogenase);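 note: 0% = wells with enzyme and -100% = buffer wells without enzyme; nearly all actives have a fitted effect of over 50% in size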
ALDH1A1 inh: qHTS Assay for Inhibitors of Aldehyde Dehydrogenase 1 (ALDH1A1) | Aldehyde dehydrogenase 1A1 (Homo sapiens), P00352 | Purified ALDH1A1, NADH fluorescence, propionaldehyde substrate | Potency, µM (series often up to 75.3 µM), for inactives: at the highest dose activity, negative = inhibition, actives largely listed as inhibitors | actives 7.3% (n = 220,000) | AID 1030, 2008;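 note: plate controls were no enzyme wells and a reference inhibitor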
Target sequence (P00352 whole entry, looked up): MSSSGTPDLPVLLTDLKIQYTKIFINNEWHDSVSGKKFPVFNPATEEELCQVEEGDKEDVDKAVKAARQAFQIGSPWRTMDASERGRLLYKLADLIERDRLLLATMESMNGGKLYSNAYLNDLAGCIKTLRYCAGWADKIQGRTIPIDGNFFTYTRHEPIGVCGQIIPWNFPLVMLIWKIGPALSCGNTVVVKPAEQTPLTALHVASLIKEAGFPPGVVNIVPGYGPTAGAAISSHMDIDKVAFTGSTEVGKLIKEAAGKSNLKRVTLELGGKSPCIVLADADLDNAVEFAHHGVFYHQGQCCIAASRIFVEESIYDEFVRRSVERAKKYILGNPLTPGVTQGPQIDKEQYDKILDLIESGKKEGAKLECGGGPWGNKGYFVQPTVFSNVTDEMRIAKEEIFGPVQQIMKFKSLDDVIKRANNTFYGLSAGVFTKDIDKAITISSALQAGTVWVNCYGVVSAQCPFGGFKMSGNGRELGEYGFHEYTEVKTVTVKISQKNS
HPGD block: qHTS Assay for Inhibitors of HPGD (15-Hydroxyprostaglandin Dehydrogenase); actives 4.3% (n = 150,000); purified HPGD, NADH fluorescence kinetic, PGE2 substrate; Potency, µM, inactives show at the highest dose activity change, negative = inhibition, most hits filed as inhibitors; note: % is set by controls: 0 for no effect and ±100 for the full control effect
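20 nM HPGD preincubated 15 min at room temperature with compound in 50 mM Tris-HCl pH 8, 0.01% Tween 20. Started with 1 mM NAD+ and 30 uM prostaglandin E2; NADH fluorescence (360/450 nm) read 5 times over 30-s intervals, last minus first.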
Active calls of the source: *; ? = inconclusive; / = not tested or not shown; [ ] = another dose, or the depositor's remark. Compounds with a hit are over-represented: about 9.2% of the library has one in this group of screens. Unless noted, calls come from the whole dose curve; as a rule, active = well fitted inhibition curve with a large enough effect (not every such curve was filed as active); inconclusive = small, poorly fitted or top-dose-only effect, or another doubt; inactive = no such curve, though single readings can be large or run the other way. Potency is the fitted concentration of half-maximal effect.

SMILES	HTT aggregate	HTT cytoprotect	Lamin A splicing	KDM4E inh	ALDH1A1 inh	HPGD block
O=C(CN(c1ccc(F)cc1)S(=O)(=O)c1ccccc1)NCc1ccco1	?	-17%[10 µM]	24%	5%	2%	6%
C=C1C(=O)OC2C1CC/C(C)=C/CCC1(C)OC21 (stereo unspecified)	/	/	?	-22%	?	-14%
CC(=O)c1cc(F)c(N2CCN(C(=O)c3ccco3)CC2)cc1C	-18%	-36%[10 µM]	11%	0%	?	-9%
CC(=O)Oc1ccc(OC(C)=O)c(SCCCCCN2CCOCC2)c1	?	-97%	?	-11%	3%	18µM*
O=C(CSc1nc2cc(Cl)ccc2c(=O)n1Cc1ccco1)Nc1ccc(S(=O)(=O)N2CCOCC2)cc1	-2%	14%[0.074 µM]	7%	-12%	7.9µM*	-9%
O=C1NC(=S)S/C1=C\c1coc2ccc(O)cc2c1=O	7%[9.22 µM]	-20%[10 µM]	/	-3%	?	/
O=C(O)c1c(Cl)c(Cl)c(Cl)c(Cl)c1-c1c2cc(I)c(=O)c(I)c-2oc2c(I)c(O)c(I)cc12	-10%	-235%	?	/	32µM*	32µM*
S=C(c1ccc(-c2ccccc2Cl)o1)N1CCCCC1	?	-32%[10 µM]	?	-3%	?	28µM*
CCOc1cc(/C=N/NC(=O)COc2cccc(C)c2)ccc1OC(=O)c1cccs1	6%	7%	-17%	0%	-2%	-17%
N/C(=N\OC(=O)CC1CCCCC1)c1cccc([N+](=O)[O-])c1	10%	5%[10 µM]	6%	-5%	13µM*	-10%
CCCCN(CC)S(=O)(=O)c1ccc(C(=O)Nc2nnc(-c3ccccc3Cl)o2)cc1	10µM*	-10%[10 µM]	?	-25%	17%	-17%
CCN(CC)c1nc2ccccc2nc1C(=O)Nc1cc(OC)c(OC)c(OC)c1	/	/	-14%[46 µM]	/	/	/
CC1=NN(c2ccc(Cl)c(C(=O)O)c2)C(=O)C1	-3%	-7%[10 µM]	-4%	?	6%	-8%
O=C(CC(c1ccco1)C1CCCCC1=O)c1ccco1 (stereo unspecified)	17%	-11%	7%	-6%	25µM*	-1%
COc1ccccc1C(=O)Nc1ccc2nc(SCC(=O)N(C)c3ccccc3)sc2c1	/	/	-14%[46 µM]	/	/	/
C#CCCCO/N=C1/C[C@@H](O)[C@@H](O)[C@@H]2[C@@H]3C(=O)N(Cc4ccccc4)C(=O)[C@H]3CC[C@H]12	/	-1%[10 µM]	/	/	12%[13.5 µM]	/
COc1cccc(CNC(=O)CCS(=O)(=O)c2cc3c(cc2C)NC(=O)CO3)c1	/	/	-14%[46 µM]	/	/	/
CCc1ccc(C(C)NC(=O)Cn2cnc3c(=O)n(C)c(=O)n(C)c32)cc1 (stereo unspecified)	-18%	16%[10 µM]	-14%	5%	28µM*	-11%
CCN1C(C)=C(C)S/C1=C1\SC(=S)N(N)C1=O	/	/	/	25%	20µM*	/
CCC(C(=O)Nc1nc(C)c(C(=O)OC)s1)c1ccccc1 (stereo unspecified)	-7%[9.22 µM]	-30%[1.9 µM]	13%[46 µM]	0%	-4%	/
COC(=O)c1ccc(N=NNc2ccccc2)cc1	10%	9%[10 µM]	-10%	-20%	?	25µM*
Cc1cc(/C=C2\SC(=O)NC2=O)c(C)n1-c1ccc(N2CCOCC2)cc1	-4%[9.22 µM]	-7%[10 µM]	/	-24%	-5%	/
Cc1nc2ccccn2c1C(=O)N/N=C/c1cc(C)n(-c2ccc(Br)cc2)c1C	-3%	-17%[1.9 µM]	?	?	?	-12%
O=C1c2ccccc2C(=O)N1CSc1nnc(Nc2ccccc2F)s1	10%	0%[10 µM]	-11%	-3%	7.1µM*	-19%
CC(=O)C(C(C)=O)c1c(Cl)c(O)c(O)c2c(C(=O)c3ccccc3)coc12	?	-22%	?	16µM*	7%	3.2µM*
SMILES	HTT aggregate	HTT cytoprotect	Lamin A splicing	KDM4E inh	ALDH1A1 inh	HPGD block
COc1cccc(NC(=O)C2(S(=O)(=O)c3ccc(Cl)cc3)CC2)c1	-11%[9.22 µM]	6%[10 µM]	/	-7%	/	/
O=C(c1ccccc1)N1CCCc2ccccc21	11%	6%[10 µM]	-9%	-5%	-7%	-15%
CCOc1ccc(CNC(=O)c2cnc3sc(N4CCOCC4)nn3c2=O)cc1OC	/	/	12%[46 µM]	/	/	/
COc1ccc2[nH]cc(CCNc3ccnc(-c4cccc(NS(C)(=O)=O)c4)n3)c2c1	/	24%	1%	?	?	-21%
CCOc1ccc(CNC(=O)C2CCN(S(=O)(=O)c3cn(C)cn3)CC2)cc1OC	/	/	-6%[46 µM]	/	/	/
Cc1cccc(OCCCN2C(=O)C(=O)c3cc(C)ccc32)c1	8%[9.22 µM]	44%[10 µM]	?	-1%	0.1µM*	/
COc1ccc(NC(=O)Cn2ccn(-c3ccccc3)c(=O)c2=O)cc1	/	/	20%[46 µM]	/	/	/
C=CCn1c(C(CC(C)C)CC(C)O)n[nH]c1=S (stereo unspecified)	9%	18%[10 µM]	-4%	3%	-4%	-4%
CC1=CC(C)C2C(=O)N(O)C(=O)C2C1 (stereo unspecified)	-26%	10%	-3%	4%	14µM*	2%
CCC1=C2CC[C@H]3C(=O)N(CC)C(=O)[C@H]3[C@H]2[C@@]2(C)C(=O)N(CC(=O)OC)C(=O)N2C1=O	/	-7%	/	-12%	18µM*	-12%
CCCC(C)NC(=O)c1ccc(-c2ccccc2)cc1 (stereo unspecified)	4%	-71%	/	7%	10%	/

Screening data from PubChem BioAssay.
